# Rows were chosen to be rich in hits. Some 3.2% of all compounds tested hit in one or more screens of this group.
# rCAG binder – molecules binding r(CAG) RNA repeats; r(CAG) RNA repeat, TO-PRO-1 dye displacement fluorescence; inhibition, % at 3 µM; hit rate 1.3% among 370,000; AID 651821;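 active = inhibition above the plate cutoff, the mean of all test compounds on that plate plus 3 SD, cut at about 35% in these data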;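 note: 0% = DMSO alone and 100% = 100 µM mitoxantrone as full dye displacement; higher means more dye released from RNA so lower well fluorescence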
# Pemphigus Ab inh – blocks pemphigus antibody binding to human desmoglein-3. DSG3-coupled beads, scFv-anti-DSG3-GFP binding, flow cytometry; stronger effect = lower value. hit rate 0.48% among 310,000. binding (percent of control), % at 10 µM;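 active = binding more than 3 SD below its plate's average and above zero; inconclusive = below that plate limit but binding exactly zero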
# Target sequence (P32926 whole entry, looked up): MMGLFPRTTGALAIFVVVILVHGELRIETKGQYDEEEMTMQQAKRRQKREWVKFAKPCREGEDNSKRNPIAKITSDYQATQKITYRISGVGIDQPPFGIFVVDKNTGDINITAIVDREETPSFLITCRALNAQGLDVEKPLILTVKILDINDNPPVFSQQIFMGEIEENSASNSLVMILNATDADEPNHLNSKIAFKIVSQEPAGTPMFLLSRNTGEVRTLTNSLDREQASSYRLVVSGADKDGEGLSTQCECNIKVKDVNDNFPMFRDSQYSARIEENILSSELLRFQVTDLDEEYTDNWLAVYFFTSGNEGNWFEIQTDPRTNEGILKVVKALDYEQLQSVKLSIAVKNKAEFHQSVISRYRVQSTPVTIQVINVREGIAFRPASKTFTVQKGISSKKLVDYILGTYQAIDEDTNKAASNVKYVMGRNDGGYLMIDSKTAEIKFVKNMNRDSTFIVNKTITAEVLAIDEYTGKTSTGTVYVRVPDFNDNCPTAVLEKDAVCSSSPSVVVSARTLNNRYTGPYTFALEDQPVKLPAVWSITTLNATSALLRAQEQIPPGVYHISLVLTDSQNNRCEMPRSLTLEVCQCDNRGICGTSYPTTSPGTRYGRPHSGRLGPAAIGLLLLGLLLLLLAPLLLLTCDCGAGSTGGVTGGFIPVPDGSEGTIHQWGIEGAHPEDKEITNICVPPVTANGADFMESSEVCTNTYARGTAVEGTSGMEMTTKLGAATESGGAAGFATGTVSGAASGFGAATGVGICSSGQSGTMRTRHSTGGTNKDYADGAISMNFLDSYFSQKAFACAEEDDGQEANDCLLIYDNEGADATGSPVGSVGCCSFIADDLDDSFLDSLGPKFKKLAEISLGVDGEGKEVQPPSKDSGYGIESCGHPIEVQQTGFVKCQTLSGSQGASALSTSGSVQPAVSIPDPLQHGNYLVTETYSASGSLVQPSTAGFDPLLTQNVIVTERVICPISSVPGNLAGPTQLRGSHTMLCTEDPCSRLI
# DAGLB inhibitor – diacylglycerol lipase beta (human) inhibition. Q8NCG7. HEK293T DAGLB membrane lysate, EnzChek fluorogenic substrate. inhibition, % at 5.17 µM. hit rate 0.059% among 340,000. AID 504411; in the data active = inhibition above about 34%;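 note: 0% = enzyme with vehicle and 100% = wells lacking enzyme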
# MsrA inhibitor – inhibitors of bovine MsrA. AID 651718. purified bovine MsrA, absorbance read-out. inhibition, % at 15.5 µM. hit rate 0.75% among 360,000; in the data active = inhibition above about 4.5%;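 note: 0% = vehicle wells with enzyme and 100% = reference inhibitor wells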
# NadD inh – inhibitors of Staphylococcus aureus NadD; hit rate 0.78% among 360,000; inhibition, % at 20 µM; purified NadD enzyme, colorimetric absorbance read-out; AID 602399; in the data active = inhibition above about 26%
# MsrA act – activators of bovine methionine sulfoxide reductase A; purified bovine MsrA, absorbance read-out; activation, % at 10.6 µM; hit rate 0.3% among 360,000; in the data active = activation above about 7.5%;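 note: 0% = vehicle and 100% = reference activator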
# NadD inh conf – NadD (S. aureus) inhibition, single concentration confirmation | shares compounds with NadD inh | purified S. aureus NadD, colorimetric enzyme assay | inhibition, % at 20 µM | hit rate 13% among 2,000 | AID 624309; in the data active = inhibition mostly above about 42%, no sharp cut-off; inactive = mostly below about 42%
# Starred values were filed as active, the others as inactive; ? = inconclusive; · = no result shown.
SMILES,rCAG binder,Pemphigus Ab inh,DAGLB inhibitor,MsrA inhibitor,NadD inh,MsrA act,NadD inh conf
COc1ccccc1-c1cc(C(=O)Nc2sc3c(c2C#N)CCC(C)C3)c2ccccc2n1 (stereo not drawn),12,·,-3,0,54*,-4,19
CCCC/C=C1/[C@@H](c2ccc(Cl)cc2)N(Cc2ccc3c(c2)OCO3)C2=N[C@@H](c3ccccc3)CC(=O)N21,2,·,·,·,·,·,·
COc1ccc(CN(Cc2ccc(C(=O)O)cc2)C(=S)Nc2ccccc2Cl)cc1OC,15,104,2,1,-2,-2,·
CCC(C)(C)C1CCC2(CC1)NC(=O)N(CC(=O)NC(C)CCc1ccccc1)C2=O (stereo not drawn),-5,99,1,0,48*,-4,-21
C/C(=N\NC(N)=S)C1=CCC2C3CC[C@H]4CC(O)CC[C@]4(C)C3CC[C@]12C (stereo partly drawn),2,100,1,1,36*,-7,12
O=C(NC(Cc1ccccc1)C(=O)O)/C(=C\c1ccco1)NC(=O)c1ccccc1 (stereo not drawn),13,105,3,1,3,-3,·
NC(=O)[C@@H]1CC2(CC(c3cccc(NC(=O)COc4ccc(Cl)cc4)c3)=NO2)CN1C(=O)COc1ccc(Cl)cc1 (stereo partly drawn),7,97,3,0,48*,-2,24
Cc1sc2nc(SCc3nc4ccccc4[nH]3)n(Cc3ccco3)c(=O)c2c1C,21,105,-2,1,35*,-11,38
COCc1[nH]nc2c1C(c1ccc(F)cc1)N(Cc1ccccc1)C2=O (stereo not drawn),1,·,·,-1,·,·,·
Oc1ccc(C[C@H]2CNC(=S)N2CC2CCCN2C[C@H](Cc2ccccc2)N2C[C@H](Cc3ccc(O)cc3)N(CC3CCCCCC3)C2=S)cc1 (stereo partly drawn),12,95,-2,-1,48*,-13,21
COc1ccc(C2CC(c3ccccc3)=NN2C(=O)COC(=O)/C=C/c2ccc(O)c(OC)c2)cc1 (stereo not drawn),17,93,1,2,46*,-8,15
CCC1=NN2C(=N)/C(=C\c3cccn3-c3ccc(Cl)cc3)C(=O)N=C2S1,7,110,0,0,14,-2,·
CCOc1ccccc1/C=N/NC(=O)c1cccc(S(=O)(=O)N(CC)CC)c1,0,105,-1,0,-2,-1,·
COc1ccc(NC(=O)COc2ccc3oc(=O)cc(C)c3c2)cc1,-2,109,-6,1,-5,-9,·
CCOC(=O)c1ccc(-c2ccc(N3C(c4ccsc4)=Cc4ccc(F)cc4C3c3c[nH]c4ccc(C#N)cc34)cc2)cc1F (stereo not drawn),18,·,·,1,30*,-5,10
O=C(c1ccco1)N1N=C(c2ccco2)CC1c1ccc(Cl)cc1Cl (stereo not drawn),8,105,4,3,31*,0,0
Cc1ccc(S(=O)(=O)Nc2cccc(-c3ccc(N4CCCCCC4)nn3)c2)cc1,13,97,-1,1,34*,-4,21
O=C1CC(=C2c3ccccc3-c3ccccc32)C(=O)N1CCCCN1CCN(c2ccccc2)CC1,·,89,27,·,48*,0,30
CCCN(CCC)S(=O)(=O)c1ccc(C(=O)Nc2nnc(-c3cc(OC)cc(OC)c3)o2)cc1,·,97,-1,·,58*,0,6
COc1ccc(/C=N/Nc2nc(-c3cccnc3)nc3ccccc23)cc1OC,0,113,0,1,-2,-3,·
COc1ccc(C2=NN(c3nc(-c4ccccc4)c(CC(=O)O)s3)C(c3ccco3)C2)cc1 (stereo not drawn),46*,124,4,1,61*,-7,72*
CC(=O)CC[C@H]1CC[C@]2(CCCN(C(=O)c3ccc4ccccc4n3)C2)O1,-1,·,·,·,·,·,·
COc1cccc(N2CC(C(=O)Nc3nnc(SCC(=O)Nc4cc(C)on4)s3)CC2=O)c1 (stereo not drawn),11,92,0,-1,41*,-2,3
CCCC1Nc2ccc(C(=O)O)cc2C2C=CCC12 (stereo not drawn),·,112,4,·,9,3,·
CCOC(=O)c1sc(N/N=C/c2ccccc2)nc1C,7,103,-1,1,2,-4,·
SMILES,rCAG binder,Pemphigus Ab inh,DAGLB inhibitor,MsrA inhibitor,NadD inh,MsrA act,NadD inh conf
CCC(=O)N(Cc1ccc2c(c1)OCO2)Cc1cc2cc(OC)ccc2[nH]c1=O,-1,102,2,1,33*,-1,12
Brc1ccc(-c2ccc(/C=N/Nc3nncc(-c4ccccc4)n3)o2)cc1,6,95,3,-1,29*,-10,9
O=C(CSc1nnc(Cc2csc(Nc3cccc(Cl)c3)n2)o1)N1CCc2ccccc21,19,100,3,0,57*,0,19
c1ccc(-c2nc(SCc3nc4ccccc4[nH]3)c3oc4ccccc4c3n2)cc1,8,101,-2,-1,31*,-2,41
C=CCN1[C@@H](C)COc2cccc(N3CCCC3)c2S1(=O)=O,0,·,·,·,·,·,·
Cc1ccc(CNC(=O)Cc2csc(Nc3nc(=S)[nH]c4ccccc34)n2)cc1,7,·,·,1,·,·,·
CN1OC[C@@H]2CN(C(=O)C(C)(C)C)[C@H](c3cccc(-c4ccccc4)c3)C[C@@H]21,-1,106,-1,-1,1,-2,·
COC(=O)CCCC[C@@H]1O[C@H](CCc2ccccc2)CC2=C1C(=O)OC(C)(C)O2,2,·,·,-1,0,5,·
Cc1cc(CNC(=O)c2cccc3c2C(=O)c2ccc(-c4ccc(F)cc4OCc4ccccc4)cc2S3(=O)=O)c(C(F)(F)F)o1,43*,90,10,2,52*,-4,39
NCCNC(=O)Cn1c(=O)c2c3c(sc2n(Cc2ccccc2)c1=O)CCCC3,15,97,0,2,-9,-1,·
O=C(CCCCn1c(=S)[nH]c2ccsc2c1=O)NCc1ccc2c(c1)OCO2,5,96,3,2,30*,3,35
COc1cc2nc(N(CCCN(C)C)C(=O)c3ccc(S(=O)(=O)N4CCc5ccccc54)cc3)sc2cc1OC,2,108,2,1,34*,-6,21
O=C(Nc1cccc2ccccc12)OC[C@@H]1CSCCS(=O)(=O)N1,2,·,·,-1,·,·,·
O=C(/C=C/c1ccc(Cl)c([N+](=O)[O-])c1)Nc1ccc(N2CCCC2)cc1,17,129,10,0,42*,-5,0
Cc1cc(NC(=O)CSc2nc3cc(Cl)ccc3s2)no1,1,105,-4,-2,1,-9,·
CCCCN1CC(=O)N2[C@H](C[C@@]3(C)c4ccccc4N(S(=O)(=O)c4ccccc4)[C@@H]23)C1=O,5,·,·,·,·,·,·
Cc1ccc2nc(-c3ccc(NC(=O)c4ccco4)cc3)[nH]c2c1,·,100,-1,·,3,-5,·
COc1cc(/C=N/NC(=O)Cn2nc([N+](=O)[O-])cc2C)cc(Br)c1OCc1ccccc1,4,·,-1,4,35*,-2,10

# Screening results deposited in PubChem BioAssay by several laboratories.
